Data from PubChem BioAssay AID485364 (National Center for Advancing Translational Sciences (NCATS), 2010).
Out of some 360,000 compounds screened, about 11,000 (3.1%) were called active. Another 4% or so got no clear call; they are omitted. The list comes from a sample in which actives are over-represented; it also holds similar structures and randomly drawn compounds. Unmarked numbers belong to inactive results. The call rests on the fitted dose curve; in most records, active means well fitted inhibition curve with a large enough effect; inconclusive means small, poorly fitted or top-dose-only effect; inactive means no such curve, though single readings can be large or run the other way.
Further: nearly all actives have a fitted effect of over 60% in size.
On the % scale 0 is the no-effect control and ±100 the full control effect; potency means the concentration at half of the fitted maximal effect.

Each molecule was assayed against Schistosoma mansoni thioredoxin glutathione reductase (TGR) (UniProt Q962Y6) (assay: qHTS Assay for the Inhibitors of Schistosoma Mansoni Peroxiredoxins). Settings: purified TGR, DTNB reduction, TNB absorbance 405 nm; series mostly up to 114 µM; activity change, negative = inhibition: at the top concentration.
Procedure, shortened: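 First, TGR (20 nM dispensed) and NADPH were mixed with compound. Second, a 15 min room-temperature incubation followed. Third, further NADPH and then DTNB were added to start the reaction. Finally, TNB absorbance was monitored kinetically.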
With `CCOC(=O)c1ccc(NC(=O)C2CCN(S(=O)(=O)c3ccc4c(c3)CCCC(=O)N4)CC2)cc1` the “activity change, negative = inhibition” value was 0.948%.
In the case of `O=C(CSc1nccn1C1CCCC1)Nc1cc(C(F)(F)F)ccc1Cl`, the “activity change, negative = inhibition” value is reported as 6.6%.
In the case of `O=C(CSc1nc2c(c(=O)[nH]1)CN(Cc1ccc3c(c1)OCO3)CC2)Nc1cc(F)ccc1F`, the “activity change, negative = inhibition” value is reported as -9.35%.
In the case of `C/C=C\C=C\C(=O)N1CC2(CC(c3cccc(NC(=O)/C(C)=C\C)c3)=NO2)C[C@H]1C(N)=O` (stereo partly specified), the Potency is reported as 7.94 µM (active).
`Cn1c(NN)nc2sc3c(c2c1=O)CCC3` was tested, and the “activity change, negative = inhibition” value was 0.729%.
In the case of `Cn1nc(-c2ccccc2)c(CO)c1Sc1ccccc1`, the “activity change, negative = inhibition” value is reported as -3.58%.
For `COc1cc(-n2c(C)nc3cc(C(=O)NCc4ccco4)ccc32)cc(OC)c1OC`, the “activity change, negative = inhibition” value was 0.602%.
In the case of `Cc1c(Cl)cccc1NC(=O)c1noc2c1CCCC2`, the “activity change, negative = inhibition” value is reported as 3.49%.
With `Cc1nnc(NC(=O)c2ccc3nccnc3c2)s1` the “activity change, negative = inhibition” value was -3.57%.
With `CCCN(C(=O)Cn1ncc2c([nH]c3ccc(C)cc32)c1=O)c1ccccc1C` the “activity change, negative = inhibition” value was 0.145%.
For `COc1cc(C2C(C(=O)c3ccco3)=C(O)C(=O)N2c2cc(C)on2)ccc1OCc1ccccc1` (stereo unspecified), the “activity change, negative = inhibition” value was -13.7%.
With `C=CCN1C=C2C(=O)C(C)(OC(=O)CCc3ccccc3)C(=O)C=C2C=C1c1ccc(C#N)cc1` (stereo unspecified) the “activity change, negative = inhibition” value was -25.6%.
With `Cc1cccn2c(=O)c3cc(C(=O)NC(C)c4ccccc4)c(=N)n(CCCO)c3nc12` (stereo unspecified) the “activity change, negative = inhibition” value was 13.1%.
With `O=C(CSCc1cnn(-c2ccccc2)c1-n1cccc1)NCc1ccc(Cl)cc1` the “activity change, negative = inhibition” value was -13.6%.
For `CCc1ccc(NC(=O)c2cc(S(=O)(=O)NC3CCCCCC3)ccc2F)cc1`, the “activity change, negative = inhibition” value was 3.87%.
`CCC1CCCCN1C(=O)Cn1c(=O)n(CCCCCC(=O)NCc2ccccc2)c(=O)c2sccc21` (stereo unspecified) was tested, and the “activity change, negative = inhibition” value was -7.45%.
For `O=C(NCCCO)C(=O)Nc1c2c(nn1-c1ccc(F)cc1)CSC2`, the “activity change, negative = inhibition” value was -26.7%.
In the case of `Cc1cc(NC(=O)C2CCC(CNS(=O)(=O)c3ccc(Br)s3)CC2)ccc1Br` (stereo unspecified), the “activity change, negative = inhibition” value is reported as 1.31%.
For `Cc1cc(C(=O)NNC(=S)Nc2ccccc2C)cs1`, the “activity change, negative = inhibition” value was 2.83%.
In the case of `CCC(=O)N1CCc2cc(S(=O)(=O)NC(C(=O)NCCc3ccc(C)cc3)C(C)C)ccc21` (stereo unspecified), the “activity change, negative = inhibition” value is reported as 6.61%.
In the case of `CCN1CC(CN(C)Cc2nc(-c3ccc(Cl)cc3)no2)CC1=O` (stereo unspecified), the “activity change, negative = inhibition” value is reported as -4.79%.
For `CN(CC(=O)Nc1ccc(F)cc1)C(=O)c1ccc(-c2ccc(Cl)cc2)o1`, the “activity change, negative = inhibition” value was -27.9%.
`CCN(CC)c1ccc2oc(=O)c(C)nc2c1` was tested, and the Potency was 35.5 µM (active).
`CCOc1cccc2cc(-c3cn4c(n3)sc3cc(C)ccc34)c(=O)oc12` was tested, and the “activity change, negative = inhibition” value was 1.43%.
With `Cc1ccc(OCC(=O)OCc2cc(=O)n3nc(C4CC4)sc3n2)cc1` the “activity change, negative = inhibition” value was -6.56%.
`COc1ccccc1NC(=O)CSc1nnc(-c2ccoc2C)n1CCc1ccccc1` was tested, and the “activity change, negative = inhibition” value was 2.47%.
In the case of `COc1ccc(-c2[nH]nc3c2C(c2ccncc2)C(C#N)=C(N)O3)cc1` (stereo unspecified), the “activity change, negative = inhibition” value is reported as -12.7%.
With `COc1ccc(OCC(=O)Nc2cccc(C(=O)OCc3cc(=O)n4nc(C)sc4n3)c2)cc1` the “activity change, negative = inhibition” value was -8.03%.
In the case of `Cc1ccc(NC(=O)CN2C(=O)CC(C)Sc3ccccc32)c(C)c1` (stereo unspecified), the “activity change, negative = inhibition” value is reported as -3.82%.
`CC(=O)c1ccc(NC(=O)N[C@@H](Cc2ccccc2)C(=O)O)cc1` was tested, and the “activity change, negative = inhibition” value was 2.42%.
`Cc1nc2sc3c(c2c(=O)n1NC(=O)CCl)CCCC3` was tested, and the Potency was 39.8 µM (active).
In the case of `C1=C(N2CCOCC2)/C(=C/c2nc3ccccc3[nH]2)CC1`, the Potency is reported as 5.62 µM (active).
With `O=C(Nc1c(C(=O)N2CCN(c3ccc(F)cc3)CC2)oc2ccccc12)c1ccco1` the “activity change, negative = inhibition” value was -0.224%.
In the case of `CCOC(=O)C1(C)NC(c2ccco2)C2C(=O)N(c3ccccc3)C(=O)C21` (stereo unspecified), the “activity change, negative = inhibition” value is reported as -3.96%.
With `Cc1cc(NC(=O)CS(=O)(=O)c2cn(C)c3ccccc23)no1` the Potency was 28.2 µM (active).
`CCCCCC(O)(CCN1CCCCC1)c1ccccc1` (stereo unspecified) was tested, and the Potency was 31.6 µM (active).
`CC(C)c1ccc(NC(=O)c2cc(S(=O)(=O)N3CCc4ccccc4C3)ccc2F)cc1` was tested, and the “activity change, negative = inhibition” value was 1.91%.
In the case of `COc1ccc(CC(=O)N2CC(=O)Nc3ccc(Br)cc3C2c2ccc(F)cc2)cc1OC` (stereo unspecified), the “activity change, negative = inhibition” value is reported as 18.4%.
`O=C(C1=C[C@H](c2coc3ccccc3c2=O)C[C@H](OCc2ccc(CO)cc2)O1)N1CCN(Cc2ccccc2)CC1` was tested, and the “activity change, negative = inhibition” value was -28.2%.
For `CCC(=O)N1CCc2cc(CNS(=O)(=O)c3ccc(Br)s3)ccc21`, the “activity change, negative = inhibition” value was 2.77%.
In the case of `O=C(CSc1nnc(-c2cccs2)n1Cc1ccco1)c1ccc2c(c1)OCO2`, the “activity change, negative = inhibition” value is reported as -30.2%.
In the case of `OC(COCc1ccco1)CN1CCN(c2ccccc2)CC1` (stereo unspecified), the “activity change, negative = inhibition” value is reported as -1.65%.
`CCOc1ccc(C(C)=O)cc1COC(=O)c1cnc(Cl)c(Cl)c1` was tested, and the “activity change, negative = inhibition” value was -19.2%.
For `Cc1ccc(NC(=O)C(Cc2ccccc2)NS(=O)(=O)c2ccc3c(c2)oc(=O)n3C)cc1C` (stereo unspecified), the “activity change, negative = inhibition” value was -0.776%.
For `CCn1c(SCC(=O)Nc2cc(C)c(Cl)cc2OC)nnc1-c1ccco1`, the “activity change, negative = inhibition” value was -27.1%.
With `Nc1nc(Sc2ncccc2[N+](=O)[O-])n[nH]1` the “activity change, negative = inhibition” value was 2.21%.
In the case of `NC(=O)CSc1nc2c(oc3ccccc32)c(=O)n1Cc1ccccc1`, the “activity change, negative = inhibition” value is reported as 5.1%.
For `CC1=C(C(=O)OCc2ccc(C)cc2)C(c2c(Cl)cccc2Cl)CC(=O)N1` (stereo unspecified), the “activity change, negative = inhibition” value was -1.29%.
For `Cc1oc(-c2ccccc2Cl)[n+]([O-])c1C`, the Potency was 31.6 µM (active).
In the case of `COc1ccccc1NC(=O)/C=C/C(N)=O`, the Potency is reported as 2.82 µM (active).
`NC(=O)C1(N2CCCCC2)CCN(C2CC(=O)N(Cc3ccc(N4CCCC4=O)cc3)C2=O)CC1` (stereo unspecified) was tested, and the Potency was 25.1 µM (active).
For `CS(=O)(=O)n1nc(-c2ccccc2)nc1NCc1ccco1`, the Potency was 44.7 µM (active).
`Cc1ccc(C)c(CNC(=O)c2cc3ccccn3n2)c1` was tested, and the “activity change, negative = inhibition” value was 2.27%.
With `CC(=O)c1ccc(OC(NC(=O)Cc2ccccc2)C(Cl)(Cl)Cl)cc1` (stereo unspecified) the Potency was 22.4 µM (active).
In the case of `Cc1ccc(NC(=O)C(=O)NCC(c2cccnc2)N2CCOCC2)cc1` (stereo unspecified), the “activity change, negative = inhibition” value is reported as 0.205%.
`CCOc1ccccc1NC(=S)NC(=O)CCc1ccccc1` was tested, and the Potency was 7.94 µM (active).
`Cc1oc2ncn(CC(C)C)c(=O)c2c1C(=O)N1CCN(c2ccccc2F)CC1` was tested, and the “activity change, negative = inhibition” value was 5.16%.
In the case of `O=C(C1=C[C@H](c2ccc(C(F)(F)F)cc2)C[C@H](OCc2ccc(CO)cc2)O1)N1CCN(Cc2ccccc2)CC1`, the Potency is reported as 28.2 µM (active).
With `O=C(Nc1cccnc1)c1cc2cc(Br)ccc2oc1=O` the “activity change, negative = inhibition” value was -25.1%.
In the case of `COc1ccc(CCNCc2c(C(=O)O)c(C)n(Cc3cccc(C)c3)c2C)cc1OC`, the “activity change, negative = inhibition” value is reported as -2.69%.
With `COc1cc(C(=O)Nc2ccc(OCc3cc(=O)n4cc(C)sc4n3)cc2)cc(OC)c1OC` the “activity change, negative = inhibition” value was -7.3%.
